High-throughput results as filed in PubChem BioAssay.
HT1080-NT tox: kills 2HG-producing HT-1080-NT fibrosarcoma cells; HT-1080-NT fibrosarcoma viability, CellTiter-Glo ATP luminescence, 48 h; Potency, µM (highest dose often 46.1 µM), for the others: at the top dose activity, negative = less viability, actives largely listed as cytotoxic; 360,000 tested, 1.6% active;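 note: NT is the 2HG producing partner of a matched IDH1 knockdown line; potency is the fitted concentration of half-maximal effect; 0% = DMSO-treated cells and -100% = media-only wells without cells; nearly all actives have a fitted effect of over 55% in size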
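Compounds were tested in concentration-response format on HT-1080-NT cells for 48 hours at 37 degrees C. Cell viability came from CellTiter-Glo luminescence; curves were classified by r2, response magnitude and activity.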
HT1080 IDH1KD tx: kills HT-1080 cells with IDH1 knockdown; HT-1080 IDH1 knockdown viability, ATP luminescence, 48 h; Potency, µM (titrated, usually from 46.1 µM), without a hit: at the highest dose activity, negative = toxicity, most hits filed as cytotoxic; 360,000 tested, 2% active; AID 686971;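 note: potency is the fitted concentration of half-maximal effect; 0% = DMSO wells and -100% = cell-free medium wells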
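CellTiter-Glo luminescence after 48 h compound exposure at 37 degrees C of IDH1-knockdown HT-1080 cells in 5% FBS RPMI. %Activity scaled between DMSO wells and cell-free media wells, with curves fitted and assigned curve classes.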
uPA generation: cell surface uPA generation inhibition; AID 540303; Potency, µM (titrated, usually from 38.3 µM), for inactives: at the top dose activity change, negative = inhibition, most hits filed as inhibitors; cell surface uPA generation assay, qHTS; 330,000 tested, 0.31% active; active = well fitted inhibition curve with a large enough effect; inconclusive = small, poorly fitted or top-dose-only effect; inactive = no such curve, though single readings can be large or run the other way; tested in mouse RAW 264.7 cells; note: potency is the fitted concentration of half-maximal effect; nearly all actives have a fitted effect of over 55% in size
IL-1B inflam inh: inhibitors of inflammasome signaling (IL-1 beta secretion). activity change, % at 57.5 µM. THP-1 LPS/ATP IL-1B secretion, AlphaLISA, 16 h; active compounds read low. 360,000 tested, 4.7% active. AID 743279; in the data active = activity change below about -50%; inconclusive = mostly about -30% to -49%
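THP-1 cells pretreated 1 hr with compounds (up to 57.5 uM final), then stimulated with LPS (250 ng/mL final) plus ATP (1.25 mM final); secreted IL-1B measured by AlphaLISA after 16 hr, decreased signal indicating inhibition.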
TDP1 cell CPT: growth inhibition of DT40 Tdp1-/-;hTDP1 cells with camptothecin (screen for TDP1 inhibitors) | chicken DT40 Tdp1-/-;hTDP1 cells + 20 nM CPT, ATP luminescence, 48 h | Potency, µM (highest dose often 46.2 µM), inactives show top-dose activity change, negative = growth inhibition, actives largely listed as inhibitors | 420,000 tested, 12% active | AID 686979; note: potency is the fitted concentration of half-maximal effect; nearly all actives have a fitted effect of over 55% in size
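Chicken DT40 Tdp1-/- cells stably complemented with human TDP1 were seeded at 400 cells/well in medium containing 20 nM camptothecin, exposed to pin-transferred compounds, and grown at 37 °C for at least 48 hr. Viability was read as ATP luminescence.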
TDP1 cell noCPT: qHTS for Inhibitors of human tyrosyl-DNA phosphodiesterase 1 (TDP1): qHTS in cells in absence of CPT; AID 686978, 2013; Potency, µM (doses to about 46.2 µM), inactives show at the highest dose activity change, negative = growth inhibition, usual class: inhibitors; 420,000 tested, 15% active; DT40 Tdp1-/- hTDP1 cells, no CPT, ATP luminescence, 48 h; note: potency is the fitted concentration of half-maximal effect; nearly all actives have a fitted effect of over 55% in size
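No-CPT arm: Tdp1-/-;hTDP1 DT40 cells (400/well) plus compounds, incubated ≥48 hr at 37 °C. Readout CellTiter-Glo luminescence.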
An asterisk follows results filed as active; u = inconclusive; x = no result given; ! = a repeat was not active. This is a sample that favours compounds with a hit; in the whole collection about 19% have one here. Unless noted, calls come from the whole dose curve; as a rule, active = well fitted curve in the direction sought with a large enough effect; inconclusive = small, poorly fitted or top-dose-only effect, or another doubt; inactive = no such curve, though single readings can be large; an effect the other way counts as inactive or inconclusive. Unless noted, % is set by controls: 0 for no effect and ±100 for the full control effect.

SMILES	HT1080-NT tox	HT1080 IDH1KD tx	uPA generation	IL-1B inflam inh	TDP1 cell CPT	TDP1 cell noCPT
CC[C@@H](CC1CCCCC1)C(=O)N(Cc1ccccc1)c1ccccc1	-3.6%	-3.7%	-3.3%	40.4	4.61µM*	4.11µM*
COc1ccc(C(=O)C2CCCN(C(=O)c3ccccc3C(C)=O)C2)cc1F (configuration not stated)	0.2%	-2.5%	-3.4%	76.6	u	u
COc1ccc(CN2CCN(C(=O)CCC(=O)Nc3nnc(C(F)(F)F)s3)CC2)cc1F	-22.8%	-11.5%	-22.9%	51.1	-27.2%	-15.0%
CCn1cc(CNC(=O)c2cccc([N+](=O)[O-])c2)c(C)n1	11.4%	14.9%	3.5%	21.6	-5.9%	-9.5%
CC(C)(C)c1ccc(C(=O)C2CCCN(C(=O)CCn3cncn3)C2)cc1 (configuration not stated)	0.0%	-11.9%	-8.3%	8.3	u	u
CCn1cc(C(=O)N2CCN(c3cccc(C(F)(F)F)c3)CC2)c2cc(OC)c(OC)cc2c1=O	x	x	x	x	18.4µM*	23.1µM*
Cc1ccc(C(=O)Nc2ccc3oc(-c4ccc(C(C)(C)C)cc4)nc3c2)cc1	x	x	x	x	u	8.2µM*
O=C(CSc1cn(CCNC(=O)c2ccccc2)c2ccccc12)NCc1ccco1	-16.2%	-3.1%	-14.1%	-18.2	25.9µM*	u
CCCNC(=O)Cc1c(C)n(C(=O)c2ccc(Cl)cc2)c2ccc(OC)cc12	-4.0%	-10.6%	2.9%	-0.2	20.6µM*	u
CC(=O)Nc1cc(C(=O)NCc2ccco2)ccc1Sc1ccc(C)cc1	1.0%	-2.4%	1.2%	-2.8	-7.1%	-28.6%
Cc1nnc(NC(=O)CCC(=O)N2CCN(CCOc3cccc4ccccc34)CC2)s1	11.6%	10.5%	2.5%	1.7	u	23.1µM*
OCc1cn(-c2ccccc2)nc1-c1ccc(-c2nn(-c3ccccc3)cc2CO)cc1	-17.4%	-18.7%	8.3%	-14.6	u	10.3µM*
Oc1ccc(-c2nc(-c3ccc(F)cc3)c(-c3ccncc3)[nH]2)cc1	-27.1%	-17.4%	-8.7%	66.9	u	6.51µM*
COc1cc(OC)cc(C(=O)Nc2ccc3c(c2)CCCN3C(=O)c2cccs2)c1	u	u	-14.4%	-16.1	18.4µM*	23.1µM*!
Cc1noc(C)c1CSc1nc2sc3c(c2c(=O)n1C)CCCC3	5.2%	-5.4%	x	-25.6	11.6µM*	u
COc1ccccc1NC(=O)CSc1nnc(-c2nonc2NC(C)=O)n1-c1ccccc1	x	x	x	x	u	23.1µM*
COCCNC(=S)N(C)[C@H]1C[C@H]2c3cc(-c4ccccc4)ccc3CCN2C(=O)[C@H]1[C@H](C)O	0.6%	-8.7%	x	4.1	u	9.2µM*
O=C(CSc1nc(N2CCCCC2)nc(N2CCCCC2)n1)N1CCN(c2ccccc2)CC1	-13.1%	-11.3%	-2.8%	-13.3	23.1µM*	16.4µM*
C/C(=N/Nc1cc(-c2ccccc2)nc(-c2ccccc2)n1)c1ccc(O)cc1	-16.2%	u	-21.0%	-105.3*	16.4µM*	13µM*
NC(=S)NNC(=O)COc1ccccc1O	1.9%	7.4%	5.5%	11.4	-6.0%	-6.3%
CCC(CC)C(=O)Nc1cc(-c2cccc(C)c2)nn1-c1ccccc1	x	x	x	x	23.1µM*	16.4µM*
Cc1cc(=O)oc2cc(O[C@@H]3O[C@H](C(=O)O)[C@@H](O)[C@H](O)[C@H]3O)ccc12	x	x	x	x	14.7%	-4.2%
